# Data as given in the supplement of paper PMC11732987, “Enantioselective OTUD7B fragment discovery through chemoproteomics screening and high-throughput optimisation” (Communications Chemistry, 2025).
# A number with no mark means an inactive call.
# Tests used:
# Experiment in all cases: log2 ratio of Biotin-Ahx-Ub-VS probe labelling (fragment/DMSO); higher = less target engagement (more negative = stronger competition), active = hit call of the paper (q ≤ 0.05, log2 ratio ≤ -1)
# Details in all cases: compound concentration: 200 uM; treatment time: 3 h
# OTUD6B = molecular target: T1, OTUD6B (UniProt Q8N6M0)
# T1 sequence (whole entry): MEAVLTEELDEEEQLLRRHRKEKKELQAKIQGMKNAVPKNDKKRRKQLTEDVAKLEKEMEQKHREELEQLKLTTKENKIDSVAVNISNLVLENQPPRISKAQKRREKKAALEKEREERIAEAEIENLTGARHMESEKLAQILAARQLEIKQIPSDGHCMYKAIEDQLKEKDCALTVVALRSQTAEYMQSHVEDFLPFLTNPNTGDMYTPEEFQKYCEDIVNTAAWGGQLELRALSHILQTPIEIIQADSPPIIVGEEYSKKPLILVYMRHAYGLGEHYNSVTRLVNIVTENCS
# Procedure, shortened: (§1)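 HEK293T lysate (495 µg per sample, in Tris/CHAPS/IGEPAL buffer with protease inhibitors) was treated in triplicate with fragment at 200 µM or with DMSO for 3 h. It was then treated with Biotin-Ahx-Ub-VS (0.5 µM final) for 1 h. Labelled DUBs were NeutrAvidin-enriched, digested with LysC and trypsin, and run by diaPASEF LC-MS/MS. Spectronaut label-free quantities were global-median-normalised. Values are average log2 ratios fragment/DMSO by unpaired t-test, using proteins with ≥2 unique peptides.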
# OTUD7B = molecular target: T2, OTUD7B (UniProt Q6GQQ9)
# T2 sequence (whole entry): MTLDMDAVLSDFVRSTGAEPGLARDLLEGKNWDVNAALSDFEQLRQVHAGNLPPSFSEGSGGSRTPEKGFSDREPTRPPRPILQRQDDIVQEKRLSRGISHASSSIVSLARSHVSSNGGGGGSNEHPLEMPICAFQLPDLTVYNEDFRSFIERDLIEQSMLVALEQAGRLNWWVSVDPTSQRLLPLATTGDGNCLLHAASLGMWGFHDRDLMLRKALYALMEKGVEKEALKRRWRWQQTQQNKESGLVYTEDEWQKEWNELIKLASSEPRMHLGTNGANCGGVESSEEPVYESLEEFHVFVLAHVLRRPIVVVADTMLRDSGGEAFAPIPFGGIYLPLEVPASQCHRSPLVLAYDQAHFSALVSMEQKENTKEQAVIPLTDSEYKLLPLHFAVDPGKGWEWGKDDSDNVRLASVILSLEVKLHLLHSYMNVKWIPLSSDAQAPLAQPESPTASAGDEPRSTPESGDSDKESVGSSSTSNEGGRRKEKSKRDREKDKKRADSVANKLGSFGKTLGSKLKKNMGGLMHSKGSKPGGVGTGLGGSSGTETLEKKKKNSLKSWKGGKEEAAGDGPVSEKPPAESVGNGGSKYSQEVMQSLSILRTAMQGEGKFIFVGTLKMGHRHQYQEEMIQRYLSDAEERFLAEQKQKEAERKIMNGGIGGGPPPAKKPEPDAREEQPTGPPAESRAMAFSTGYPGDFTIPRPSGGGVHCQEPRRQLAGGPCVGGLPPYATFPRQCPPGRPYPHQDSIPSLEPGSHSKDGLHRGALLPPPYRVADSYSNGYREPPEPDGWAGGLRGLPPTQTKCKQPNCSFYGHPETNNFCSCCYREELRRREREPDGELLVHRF
# Procedure, shortened: as §1
# PRPF8 = PRPF8 (UniProt Q6P2Q9)
# Procedure, shortened: as §1
# PSMD7 = molecular target: T3, PSMD7 (UniProt P51665)
# T3 sequence (whole entry): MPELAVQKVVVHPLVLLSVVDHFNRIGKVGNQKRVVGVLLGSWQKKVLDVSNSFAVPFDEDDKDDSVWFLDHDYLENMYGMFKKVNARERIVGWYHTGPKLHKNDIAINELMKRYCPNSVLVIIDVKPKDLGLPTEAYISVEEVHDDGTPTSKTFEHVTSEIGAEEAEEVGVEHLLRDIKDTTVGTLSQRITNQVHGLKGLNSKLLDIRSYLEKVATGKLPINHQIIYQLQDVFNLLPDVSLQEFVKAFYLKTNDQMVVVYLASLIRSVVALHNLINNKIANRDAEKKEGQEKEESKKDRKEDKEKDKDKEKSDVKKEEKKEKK
# Procedure, shortened: as §1
# UCHL1 = UCHL1 (UniProt P09936)
# UCHL1, sequence (P09936 whole entry, looked up): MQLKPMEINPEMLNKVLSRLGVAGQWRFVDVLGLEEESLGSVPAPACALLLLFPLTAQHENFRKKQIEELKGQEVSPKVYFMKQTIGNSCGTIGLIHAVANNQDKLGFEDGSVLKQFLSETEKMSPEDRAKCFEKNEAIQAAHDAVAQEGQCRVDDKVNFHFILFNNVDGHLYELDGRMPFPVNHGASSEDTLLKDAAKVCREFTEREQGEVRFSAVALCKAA
# Procedure, shortened: as §1
# UCHL3 = molecular target: T4, UCHL3 (UniProt P15374)
# T4 sequence (whole entry): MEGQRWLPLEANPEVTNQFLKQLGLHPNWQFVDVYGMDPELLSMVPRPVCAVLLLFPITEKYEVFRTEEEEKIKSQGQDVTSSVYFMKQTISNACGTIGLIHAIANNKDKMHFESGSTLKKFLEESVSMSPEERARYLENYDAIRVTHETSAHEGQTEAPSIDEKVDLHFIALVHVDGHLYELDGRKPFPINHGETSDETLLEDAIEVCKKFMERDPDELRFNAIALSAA
# Procedure, shortened: as §1
# UCHL5 = molecular target: T5, UCHL5 (UniProt Q9Y5K5)
# T5 sequence (whole entry): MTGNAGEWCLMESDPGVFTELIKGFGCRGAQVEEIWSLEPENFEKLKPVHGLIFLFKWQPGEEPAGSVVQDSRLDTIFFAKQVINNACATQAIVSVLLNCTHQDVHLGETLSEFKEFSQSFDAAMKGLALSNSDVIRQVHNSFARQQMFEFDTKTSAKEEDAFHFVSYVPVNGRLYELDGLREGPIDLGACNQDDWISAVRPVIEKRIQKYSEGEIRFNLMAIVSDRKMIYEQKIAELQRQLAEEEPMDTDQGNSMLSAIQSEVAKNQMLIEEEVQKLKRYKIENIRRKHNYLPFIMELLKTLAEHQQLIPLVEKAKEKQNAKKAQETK
# Procedure, shortened: as §1
# USP10 = USP10 (UniProt Q14694)
# USP10, sequence (Q14694 whole entry): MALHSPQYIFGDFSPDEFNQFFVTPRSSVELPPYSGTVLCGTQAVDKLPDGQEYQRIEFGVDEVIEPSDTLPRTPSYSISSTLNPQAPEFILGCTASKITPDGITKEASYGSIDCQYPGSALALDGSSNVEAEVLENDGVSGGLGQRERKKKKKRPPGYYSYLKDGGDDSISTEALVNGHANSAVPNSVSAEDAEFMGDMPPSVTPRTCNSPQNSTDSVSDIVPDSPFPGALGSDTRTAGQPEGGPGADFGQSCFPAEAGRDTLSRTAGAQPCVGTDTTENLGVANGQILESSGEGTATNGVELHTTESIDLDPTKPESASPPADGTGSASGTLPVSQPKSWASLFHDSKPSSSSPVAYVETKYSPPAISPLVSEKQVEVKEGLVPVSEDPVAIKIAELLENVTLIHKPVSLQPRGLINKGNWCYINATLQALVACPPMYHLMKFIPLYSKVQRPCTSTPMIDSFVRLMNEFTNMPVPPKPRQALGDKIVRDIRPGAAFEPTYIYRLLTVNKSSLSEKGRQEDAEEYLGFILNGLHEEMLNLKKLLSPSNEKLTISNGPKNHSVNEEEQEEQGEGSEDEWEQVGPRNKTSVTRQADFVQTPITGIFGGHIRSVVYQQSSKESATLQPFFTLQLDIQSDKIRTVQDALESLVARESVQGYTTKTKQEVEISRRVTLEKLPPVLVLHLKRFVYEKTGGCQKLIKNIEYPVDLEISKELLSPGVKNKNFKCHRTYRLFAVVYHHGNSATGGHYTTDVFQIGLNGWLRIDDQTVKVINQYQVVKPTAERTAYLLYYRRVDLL
# Procedure, shortened: as §1
# USP15 = molecular target: T6, USP15 (UniProt Q9Y4E8)
# T6 sequence (whole entry): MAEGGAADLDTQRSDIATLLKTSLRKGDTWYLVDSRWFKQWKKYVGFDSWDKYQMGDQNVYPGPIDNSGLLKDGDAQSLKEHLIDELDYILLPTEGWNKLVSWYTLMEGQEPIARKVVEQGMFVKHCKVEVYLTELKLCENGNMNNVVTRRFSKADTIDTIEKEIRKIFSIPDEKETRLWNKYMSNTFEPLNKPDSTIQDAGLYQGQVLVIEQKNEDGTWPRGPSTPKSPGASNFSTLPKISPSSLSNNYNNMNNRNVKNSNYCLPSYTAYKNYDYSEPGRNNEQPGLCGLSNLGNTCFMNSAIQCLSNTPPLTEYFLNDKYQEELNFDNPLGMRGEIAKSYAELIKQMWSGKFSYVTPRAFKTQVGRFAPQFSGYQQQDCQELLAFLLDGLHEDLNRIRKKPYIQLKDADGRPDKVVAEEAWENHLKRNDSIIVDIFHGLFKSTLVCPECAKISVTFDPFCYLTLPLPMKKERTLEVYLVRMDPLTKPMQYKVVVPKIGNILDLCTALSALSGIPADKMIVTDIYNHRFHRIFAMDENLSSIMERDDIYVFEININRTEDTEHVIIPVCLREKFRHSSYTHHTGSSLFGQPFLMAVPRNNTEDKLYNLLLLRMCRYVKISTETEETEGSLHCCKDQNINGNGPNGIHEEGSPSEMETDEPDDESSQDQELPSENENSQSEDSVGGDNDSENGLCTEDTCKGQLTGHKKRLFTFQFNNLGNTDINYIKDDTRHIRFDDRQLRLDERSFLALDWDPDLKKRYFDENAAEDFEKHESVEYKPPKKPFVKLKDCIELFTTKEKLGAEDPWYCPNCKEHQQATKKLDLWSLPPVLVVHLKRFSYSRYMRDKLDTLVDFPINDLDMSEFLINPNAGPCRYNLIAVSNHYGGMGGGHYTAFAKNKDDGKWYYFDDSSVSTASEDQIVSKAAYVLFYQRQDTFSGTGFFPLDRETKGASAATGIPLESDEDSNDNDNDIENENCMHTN
# Procedure, shortened: as §1
# USP16 = USP16 (UniProt Q9Y5T5)
# USP16, sequence (Q9Y5T5 whole entry, looked up): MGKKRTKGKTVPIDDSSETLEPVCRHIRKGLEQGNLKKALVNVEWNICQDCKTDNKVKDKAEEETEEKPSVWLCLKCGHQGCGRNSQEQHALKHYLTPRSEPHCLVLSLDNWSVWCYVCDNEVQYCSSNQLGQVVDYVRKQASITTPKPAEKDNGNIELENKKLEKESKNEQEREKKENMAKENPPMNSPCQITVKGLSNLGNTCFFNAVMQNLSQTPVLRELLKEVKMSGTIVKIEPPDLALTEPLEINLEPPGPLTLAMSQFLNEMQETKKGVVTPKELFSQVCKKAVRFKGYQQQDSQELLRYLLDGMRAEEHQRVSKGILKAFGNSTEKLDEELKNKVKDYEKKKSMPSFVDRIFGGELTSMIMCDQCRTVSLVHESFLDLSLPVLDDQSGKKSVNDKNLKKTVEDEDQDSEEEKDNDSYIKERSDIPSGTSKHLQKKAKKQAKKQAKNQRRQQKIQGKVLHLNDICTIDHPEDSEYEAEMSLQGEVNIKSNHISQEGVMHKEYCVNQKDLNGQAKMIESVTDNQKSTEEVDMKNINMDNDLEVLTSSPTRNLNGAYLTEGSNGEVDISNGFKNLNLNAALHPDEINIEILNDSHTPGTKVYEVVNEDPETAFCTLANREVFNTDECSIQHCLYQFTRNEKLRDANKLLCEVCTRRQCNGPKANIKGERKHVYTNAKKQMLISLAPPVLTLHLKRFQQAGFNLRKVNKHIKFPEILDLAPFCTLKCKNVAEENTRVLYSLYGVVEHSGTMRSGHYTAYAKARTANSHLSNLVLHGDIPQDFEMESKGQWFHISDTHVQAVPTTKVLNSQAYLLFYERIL
# Procedure, shortened: as §1
compound,measurement,setting,value
O=C(CCl)N1CCCCC12CCOCC2,log2 ratio of Biotin-Ahx-Ub-VS probe labelling,OTUD6B,-0.371
same,log2 ratio of Biotin-Ahx-Ub-VS probe labelling,OTUD7B,-0.652
same,log2 ratio of Biotin-Ahx-Ub-VS probe labelling,PRPF8,-0.0698
same,log2 ratio of Biotin-Ahx-Ub-VS probe labelling,PSMD7,-0.183
same,log2 ratio of Biotin-Ahx-Ub-VS probe labelling,UCHL1,-2.07 (active)
same,log2 ratio of Biotin-Ahx-Ub-VS probe labelling,UCHL3,-0.176
same,log2 ratio of Biotin-Ahx-Ub-VS probe labelling,UCHL5,-0.503
same,log2 ratio of Biotin-Ahx-Ub-VS probe labelling,USP10,-0.064
same,log2 ratio of Biotin-Ahx-Ub-VS probe labelling,USP15,-0.474
same,log2 ratio of Biotin-Ahx-Ub-VS probe labelling,USP16,-0.51
